Measured values taken from article PMC4336329 (PLoS ONE, 2015).
The whole screen tested about 310,000 compounds, of which about 2,200 (0.71%) showed an effect of 50% or more. Effects have a minus sign here. This is one part of a sample in which strong results are shown more often than they occur.

Molecular target: human ether-à-go-go-related gene (hERG) potassium channel (human, UniProt Q12809)
Assay: primary screen, population patch clamp on CHO cells stably expressing hERG; higher = less effect of the substance

human ether-à-go-go-related gene (hERG) potassium channel, sequence (Q12809 whole entry, looked up): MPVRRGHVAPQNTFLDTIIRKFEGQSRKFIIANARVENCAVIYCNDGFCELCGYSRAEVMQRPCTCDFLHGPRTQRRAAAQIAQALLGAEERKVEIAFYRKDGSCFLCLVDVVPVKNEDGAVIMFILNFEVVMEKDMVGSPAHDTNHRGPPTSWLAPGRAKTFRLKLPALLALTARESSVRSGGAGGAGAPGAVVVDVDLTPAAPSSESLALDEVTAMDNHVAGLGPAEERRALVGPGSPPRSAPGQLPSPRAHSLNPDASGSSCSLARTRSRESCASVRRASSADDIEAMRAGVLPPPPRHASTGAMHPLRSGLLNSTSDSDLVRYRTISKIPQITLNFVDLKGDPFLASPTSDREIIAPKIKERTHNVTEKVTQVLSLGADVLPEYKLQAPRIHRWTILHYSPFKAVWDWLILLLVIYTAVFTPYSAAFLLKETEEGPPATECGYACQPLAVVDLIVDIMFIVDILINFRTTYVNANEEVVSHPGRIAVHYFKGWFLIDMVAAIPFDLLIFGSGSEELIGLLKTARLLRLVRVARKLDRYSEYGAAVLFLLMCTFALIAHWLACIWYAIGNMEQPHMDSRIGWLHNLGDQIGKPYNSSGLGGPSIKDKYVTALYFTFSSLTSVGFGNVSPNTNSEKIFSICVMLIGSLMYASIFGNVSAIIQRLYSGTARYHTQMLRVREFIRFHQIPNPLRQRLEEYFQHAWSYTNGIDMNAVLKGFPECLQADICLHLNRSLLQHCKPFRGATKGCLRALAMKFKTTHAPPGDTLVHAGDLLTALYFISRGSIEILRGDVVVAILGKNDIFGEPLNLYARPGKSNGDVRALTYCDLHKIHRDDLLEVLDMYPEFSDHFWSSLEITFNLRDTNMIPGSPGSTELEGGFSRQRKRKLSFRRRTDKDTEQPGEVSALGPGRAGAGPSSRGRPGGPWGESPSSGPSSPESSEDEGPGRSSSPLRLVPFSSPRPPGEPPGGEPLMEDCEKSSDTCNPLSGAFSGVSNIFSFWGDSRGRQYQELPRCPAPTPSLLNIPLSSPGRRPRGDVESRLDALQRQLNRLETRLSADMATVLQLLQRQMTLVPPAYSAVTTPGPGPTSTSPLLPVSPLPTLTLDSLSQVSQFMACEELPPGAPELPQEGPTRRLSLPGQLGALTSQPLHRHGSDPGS

Question: With O=C(NCc1ccccc1)N1CCC(n2cnc3cc(F)ccc32)CC1 as the compound, how does the “hERG current change (%, negative = inhibition) at 1uM” value read?
Answer: -56.6%

Question: Cc1nc2ncnn2c(C)c1CCC(=O)N1CCc2ccccc2C1 was tested. Which “hERG current change (%, negative = inhibition) at 1uM” value did it give?
Answer: -19.5%

Question: For COCCN1CCN(C(=O)C2CCC(=O)N(Cc3ccccc3F)C2)CC1 (stereo not drawn), which “hERG current change (%, negative = inhibition) at 1uM” value is on record?
Answer: 9.05%

Question: Which “hERG current change (%, negative = inhibition) at 1uM” value does the source give for CCCCN(C(=O)c1ccc(C)c(S(=O)(=O)N2CCOCC2)c1)c1c(N)n(CC(C)C)c(=O)[nH]c1=O here?
Answer: -57.9%

Question: O=C(O)c1ccccc1C(=O)Nc1ccc(Br)c(C(F)(F)F)c1 was tested. Which “hERG current change (%, negative = inhibition) at 1uM” value did it give?
Answer: 2.61%

Question: With O=C(COc1ccc(Cl)cc1Cl)Nc1nc2n(n1)C(c1ccccc1)CC(=O)N2 (stereo not drawn) as the compound, how does the “hERG current change (%, negative = inhibition) at 1uM” value read?
Answer: 1.52%

Question: With CCOC(=O)C1(CCc2ccccc2)CCN(Cc2ccn[nH]2)CC1 as the compound, how does the “hERG current change (%, negative = inhibition) at 1uM” value read?
Answer: -43.8%

Question: Which “hERG current change (%, negative = inhibition) at 1uM” value does the source give for CS(=O)(=O)O.Oc1ccc(C2CNCCc3c2cc(O)c(O)c3Cl)cc1 (stereo not drawn) here?
Answer: -0.982%

Question: Which “hERG current change (%, negative = inhibition) at 1uM” value does the source give for O=C(CCOc1ccccc1)Nc1ccnn1C1CCN(Cc2ccccc2)CC1 here?
Answer: 2%

Question: How did the “hERG current change (%, negative = inhibition) at 1uM” value turn out when Cc1cc(C(=O)CN2C(=O)NC3(CCCCC3)C2=O)c(C)n1-c1ccc2c(c1)OCO2 was run?
Answer: 5.94%

Question: With COc1cc(Nc2c3c(nc4ccccc24)CCC3)cc(OC)c1OC as the compound, how does the “hERG current change (%, negative = inhibition) at 1uM” value read?
Answer: -19.4%

Question: O=C(CN1CCN(CCC(=O)Nc2ccccc2F)CC1)Nc1ccc(Cl)cc1 was tested. Which “hERG current change (%, negative = inhibition) at 1uM” value did it give?
Answer: -84.3%

Question: How did the “hERG current change (%, negative = inhibition) at 1uM” value turn out when O=C(O)C(=O)O.c1ccc(COc2ccc(OCCCN3CCCC3)cc2)cc1 was run?
Answer: -39.1%

Question: Which “hERG current change (%, negative = inhibition) at 1uM” value does the source give for CCOC(=O)C1(CCOC)CCN(Cc2cccc(OCc3ccccc3)c2)CC1 here?
Answer: 3.99%

Question: CN(C)CCN(Cc1ccco1)C(=O)c1oc2ccccc2c1NC(=O)COc1ccccc1 was tested. Which “hERG current change (%, negative = inhibition) at 1uM” value did it give?
Answer: -79.3%

Question: CCCCC(=O)NNC(=S)NC(=O)C(c1ccccc1)c1ccccc1 was tested. Which “hERG current change (%, negative = inhibition) at 1uM” value did it give?
Answer: 12.3%

Question: How did the “hERG current change (%, negative = inhibition) at 1uM” value turn out when CN1CCN(CC(O)COc2ccc(OCC(O)CN3CCN(C)CC3)cc2)CC1 (stereo not drawn) was run?
Answer: 10.2%

Question: CC1(c2nnc(-c3ccncc3)o2)CC(c2ccccc2)=NO1 (stereo not drawn) was tested. Which “hERG current change (%, negative = inhibition) at 1uM” value did it give?
Answer: 16.4%

Question: Which “hERG current change (%, negative = inhibition) at 1uM” value does the source give for CCN(CC)CCN1C(=O)c2ccccc2NC1c1ccc(Br)cc1 (stereo not drawn) here?
Answer: -82.8%

Question: For O=C(NCc1cccnc1)c1ccc(Cl)cc1[N+](=O)[O-], which “hERG current change (%, negative = inhibition) at 1uM” value is on record?
Answer: 7.05%

Question: O=C(NCCCN1CCc2ccccc2C1)Nc1ccc(Cl)cc1 was tested. Which “hERG current change (%, negative = inhibition) at 1uM” value did it give?
Answer: -44.5%

Question: COc1ccc(NC(=O)CN2CCCCC2)cc1.O=C(O)C(=O)O was tested. Which “hERG current change (%, negative = inhibition) at 1uM” value did it give?
Answer: 10.6%

Question: How did the “hERG current change (%, negative = inhibition) at 1uM” value turn out when Cc1c(C(=O)O)c(-c2ccccc2)nn1-c1ccccc1 was run?
Answer: 10.8%

Question: How did the “hERG current change (%, negative = inhibition) at 1uM” value turn out when O=c1c2ccccc2c(C=NCCO)c(O)n1-c1ccccc1 was run?
Answer: 11%

Question: For CCOC(=O)C1(CCOc2ccccc2)CCN(Cc2ccc(OCC)c(CO)c2)CC1, which “hERG current change (%, negative = inhibition) at 1uM” value is on record?
Answer: -82.4%

Question: How did the “hERG current change (%, negative = inhibition) at 1uM” value turn out when CCOc1ccc(CN2CCN(Cc3[nH]c4ccccc4c3C)CC2CCO)cc1 (stereo not drawn) was run?
Answer: -75.2%

Question: With FC(F)(F)c1ccc(-c2noc(CN3CCCN(C4CCCCC4)CC3)n2)cc1 as the compound, how does the “hERG current change (%, negative = inhibition) at 1uM” value read?
Answer: -75.3%

Question: For COc1cccc(CCNC(=O)c2ccc(OC)c(OC3CCN(C(C)C)CC3)c2)c1, which “hERG current change (%, negative = inhibition) at 1uM” value is on record?
Answer: -2.35%

Question: How did the “hERG current change (%, negative = inhibition) at 1uM” value turn out when O=C(COc1ccc(-n2ccnc2)cc1)Nc1cccc(Cl)c1 was run?
Answer: -3.13%

Question: Which “hERG current change (%, negative = inhibition) at 1uM” value does the source give for COc1ccc(Cl)cc1C(=O)NC(=S)Nc1ccccc1N1CCOCC1 here?
Answer: 9.75%

Question: With COc1ccc2c(c1)C(=O)CC(c1ccc3c(c1)OCCO3)O2 (stereo not drawn) as the compound, how does the “hERG current change (%, negative = inhibition) at 1uM” value read?
Answer: 16.1%

Question: CC1(c2cnc(Nc3ccccc3)s2)CCC(=O)O1 (stereo not drawn) was tested. Which “hERG current change (%, negative = inhibition) at 1uM” value did it give?
Answer: 11.7%

Question: CCN(C(=O)c1ccc2c(OC)n(CC)nc2c1)c1ccc(OC)cc1 was tested. Which “hERG current change (%, negative = inhibition) at 1uM” value did it give?
Answer: 0.888%

Question: Which “hERG current change (%, negative = inhibition) at 1uM” value does the source give for CCOC(=O)c1cccc(NC(=O)CCNS(=O)(=O)c2cc(Br)cnc2N)c1 here?
Answer: 14.4%

Question: For Cc1ccc(-c2nc(CN3CCCC(C(=O)N4CCOCC4)C3)c(C)o2)cc1 (stereo not drawn), which “hERG current change (%, negative = inhibition) at 1uM” value is on record?
Answer: -9.44%

Question: With CCN1C(=O)/C(=C\N2CCN(c3cccc(Cl)c3)CC2)SC1=S as the compound, how does the “hERG current change (%, negative = inhibition) at 1uM” value read?
Answer: 6.97%

Question: CN1CCN(C(=S)SCC(=O)Nc2ccc(Cl)cc2C(=O)c2ccccc2)CC1 was tested. Which “hERG current change (%, negative = inhibition) at 1uM” value did it give?
Answer: -5.6%

Question: How did the “hERG current change (%, negative = inhibition) at 1uM” value turn out when O=C(Nc1ccccc1N1CCCC1)c1cc(S(=O)(=O)N2CCOCC2)ccc1Cl was run?
Answer: -9.58%

Question: Which “hERG current change (%, negative = inhibition) at 1uM” value does the source give for Cc1ccc(N2NC(=O)/C(=C\c3cc4c(cc3[N+](=O)[O-])OCO4)C2=O)cc1C here?
Answer: 0.881%

Question: Which “hERG current change (%, negative = inhibition) at 1uM” value does the source give for O=C1c2ccccc2C(=O)c2c1cccc2N1CCCC1 here?
Answer: 8.54%

Question: With CC(=O)c1cccc(NC(=O)C2CCCN(S(=O)(=O)c3ccccc3)C2)c1 (stereo not drawn) as the compound, how does the “hERG current change (%, negative = inhibition) at 1uM” value read?
Answer: 7.51%

Question: Which “hERG current change (%, negative = inhibition) at 1uM” value does the source give for OCCC1CN(Cc2cccc3nccnc23)CCN1Cc1ccc(F)cc1 (stereo not drawn) here?
Answer: -7.96%
